For 24 compounds, fold change, cell count and z-score results are on record in PubChem BioAssay.

The nature of assay [1]: sensitizers of A549 cells to miR-34 induction, primary screen, imaging, A549 dox-inducible miR-34, nuclei and caspase counts (AID 1347080). Further: test concentration not given here. Conditions: A549 miR-34 inducible, Hoechst nuclei count, 48 h.
The nature of assay [2]: survival rescue of mitochondrial mutant cells in low glucose, primary screen, MELAS cybrids, Rieske KO mouse fibroblasts, CellTiter-Glo (AID 1508586;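 active means mean z-score across replicates of 1.96 or higher in either the MELAS or the Rieske mutant cell line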;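 further: test concentration not given here; z relative to plate mean and SD of compound and empty wells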).
Assay [3] in a line: viability rescue of complex I mutant cybrids, primary screen, cell-based, galactose medium, ATP luminescence (AID 1645843;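 active means z-score of at least 1.8 in each of two replicates, scored against plate mean and spread of sample wells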;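 further: positive z means more ATP and so rescue of galactose-driven cybrid death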). Conditions: complex I mutant cybrid cells, 72 h, stronger effect = higher value.
Setting [4] is: stronger effect = lower value, cell number ratio, induced over uninduced.
Setting [5] is: measured here: relative caspase fold change +Dox/-Dox.
Setting [6] is: measured here: total cells with miR-34 induction, stronger effect = lower value.
[7] abbreviates: measured here: total cells without miR-34 induction.
Where [8] appears, read: MELAS cybrid survival, CellTiter-Glo 48 h, stronger effect = higher value.
Setting [9] is: Rieske KO mouse fibroblast survival, CellTiter-Glo 72 h.

Structures are written as SMILES. Activity calls are given as the source filed them.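 How the source made its calls, unless noted: active means compounds whose cell count with miR-34 switched on is under 0.7 times the count with it off; inactive means the rest.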

Regarding `CCn1ncc(NC(=O)Cn2nc(C)c(-c3cccc(C(C)=O)c3)c2C)n1`, the fold change in assay [1] (setting [4]) is 0.83 (inactive); in assay [1] (setting [5]) it was 2.28. Further, the cell count in assay [1] (setting [6]) came to 2420; in assay [1] (setting [7]), 2910. For the same compound, the z-score in assay [2] (setting [8]) was -0.514 (inactive); in assay [2] (setting [9]) it was -0.567; in assay [3] it was -0.465 (inactive).

Regarding `c1ccc2c(CCc3ccncc3)c[nH]c2c1`, the fold change in assay [1] (setting [4]) was 0.863 (inactive); in assay [1] (setting [5]), 0.826. The cell count in assay [1] (setting [6]) was 7350; in assay [1] (setting [7]) it was 8520. In addition, the z-score is 1.96 (inactive) in assay [2] (setting [8]), -0.242 in assay [2] (setting [9]) and -0.71 (inactive) in assay [3].

In the case of `CCCCS(=O)(=O)CCC(=O)O`, the values for the fold change in assay [1] (setting [4]) and in assay [1] (setting [5]) were 0.879 (inactive) and 0.837, respectively. Moreover, the cell count in assay [1] (setting [6]) came to 8330; in assay [1] (setting [7]), 9470. The z-score in assay [2] (setting [8]) is -0.282 (inactive); in assay [2] (setting [9]), -0.71; in assay [3], -0.155 (inactive).

With `O=C(O)CN(CCO)CCO`, the figures for the fold change in assay [1] (setting [4]) and in assay [1] (setting [5]) were 0.873 (inactive) and 0.542, respectively. For the same compound, the figures for the cell count in assay [1] (setting [6]) and in assay [1] (setting [7]) were 8460 and 9690, respectively. In addition, the z-score in assay [2] (setting [8]) is -0.0565 (inactive); in assay [2] (setting [9]), -0.265; in assay [3], 0.37 (inactive).

As for `CC[C@H](C)[C@H](NC(=O)c1nc2ccccc2c(=O)[nH]1)C(=O)OC`, the fold change in assay [1] (setting [4]) is 0.844 (inactive); in assay [1] (setting [5]) it was 2.34. Moreover, the cell count worked out at 7550 in assay [1] (setting [6]) and 8940 in assay [1] (setting [7]). Further, the z-score in assay [2] (setting [8]) was 0.166 (inactive); in assay [2] (setting [9]), -0.367; in assay [3] it was -0.31 (inactive).

For `NC(N)=NCC(=O)O`, the fold change in assay [1] (setting [4]) was 0.926 (inactive); in assay [1] (setting [5]), 0.467. The results for the cell count in assay [1] (setting [6]) and in assay [1] (setting [7]) were 8690 and 9380, respectively. For the same compound, the results for the z-score in assay [2] (setting [8]), in assay [2] (setting [9]) and in assay [3] were 0.863 (inactive), 0.0822 and 0.15 (inactive), respectively.

Take `CN1CC2c3ccccc3Oc3ccc(Cl)cc3C2C1` (stereo not drawn): the results for the fold change in assay [1] (setting [4]) and in assay [1] (setting [5]) were 0.788 (inactive) and 0.355, respectively. The cell count in assay [1] (setting [6]) is 4990; in assay [1] (setting [7]), 6330. Further, the z-score in assay [2] (setting [8]) is 0.214 (inactive); in assay [2] (setting [9]), 0.0022; in assay [3] it was -2.21 (inactive).

For `COc1cccc(-c2noc(Cc3ccc4c(c3)OCO4)n2)c1`, the fold change is 0.929 (inactive) in assay [1] (setting [4]) and 1.11 in assay [1] (setting [5]). Also, the cell count in assay [1] (setting [6]) stood at 9000; in assay [1] (setting [7]) it was 9680. Also, the z-score in assay [2] (setting [8]) was 0.523 (inactive); in assay [2] (setting [9]), 0.163; in assay [3], 2.67 (active).

On to `CN1CCN(c2ncnc3sccc23)CC1=O`, for which the fold change is 0.928 (inactive) in assay [1] (setting [4]) and 1.32 in assay [1] (setting [5]). The values for the cell count in assay [1] (setting [6]) and in assay [1] (setting [7]) were 9620 and 10400, respectively. Besides, the z-score in assay [2] (setting [8]) was -0.0885 (inactive); in assay [2] (setting [9]), -0.276; in assay [3] it was -0.54 (inactive).

In the case of `O=C(CC(=O)C(F)(F)F)c1cccs1`, the fold change is 0.883 (inactive) in assay [1] (setting [4]) and 0.164 in assay [1] (setting [5]). Also, the results for the cell count in assay [1] (setting [6]) and in assay [1] (setting [7]) were 8190 and 9270, respectively. Moreover, the z-score in assay [2] (setting [8]) is -1.06 (inactive); in assay [2] (setting [9]) it was 0.275; in assay [3], -0.485 (inactive).

As for `COc1ccc(CN(C)C(=O)Nc2nc(-c3ccccc3)ns2)cc1`, the fold change is 0.886 (inactive) in assay [1] (setting [4]) and 1.46 in assay [1] (setting [5]). For the same compound, the cell count came out at 6810 in assay [1] (setting [6]) and 7690 in assay [1] (setting [7]). In addition, the z-score in assay [2] (setting [8]) was -0.0703 (inactive); in assay [2] (setting [9]), 0.35; in assay [3], 0.77 (inactive).

With `O=c1ccc2ccccc2[nH]1`, the fold change in assay [1] (setting [4]) is 0.871 (inactive); in assay [1] (setting [5]), 0.441. In addition, the figures for the cell count in assay [1] (setting [6]) and in assay [1] (setting [7]) were 8280 and 9510, respectively. The z-score in assay [2] (setting [8]) was 1.28 (inactive); in assay [2] (setting [9]) it was 0.0217; in assay [3], 0.98 (inactive).

On to `Nc1cccc(-c2cccc(OCc3ccccc3)c2)n1`, for which the fold change in assay [1] (setting [4]) was 0.803 (inactive); in assay [1] (setting [5]), 1.74. In addition, the values for the cell count in assay [1] (setting [6]) and in assay [1] (setting [7]) were 7230 and 9010, respectively. Further, the results for the z-score in assay [2] (setting [8]), in assay [2] (setting [9]) and in assay [3] were -0.19 (inactive), -0.156 and -0.555 (inactive), respectively.

In the case of `O=C(O)COc1cccc2ccccc12`, the fold change in assay [1] (setting [4]) was 0.847 (inactive); in assay [1] (setting [5]), 0.59. Besides, the cell count in assay [1] (setting [6]) came out at 7750; in assay [1] (setting [7]) it was 9150. In addition, the z-score was -0.276 (inactive) in assay [2] (setting [8]), 0.135 in assay [2] (setting [9]) and 0.555 (inactive) in assay [3].

Consider `O=C(Nc1cccnc1)C1CCN(C(=O)c2ccccc2Cl)CC1`, for which the fold change is 0.886 (inactive) in assay [1] (setting [4]) and 1.9 in assay [1] (setting [5]). Further, the cell count in assay [1] (setting [6]) was 8890; in assay [1] (setting [7]), 10000. Also, the z-score was 0.0994 (inactive) in assay [2] (setting [8]), -0.159 in assay [2] (setting [9]) and -0.045 (inactive) in assay [3].

In the case of `CCn1cnc(NC(=O)N(C)CC2Cc3ccccc3O2)n1` (stereo not drawn), the fold change in assay [1] (setting [4]) is 0.971 (inactive); in assay [1] (setting [5]) it was 1.16. For the same compound, the figures for the cell count in assay [1] (setting [6]) and in assay [1] (setting [7]) were 9520 and 9810, respectively. The z-score in assay [2] (setting [8]) was -0.133 (inactive); in assay [2] (setting [9]), -0.0873; in assay [3], -0.62 (inactive).

As for `Nc1ncc(Cc2ccccc2)s1`, the figures for the fold change in assay [1] (setting [4]) and in assay [1] (setting [5]) were 0.906 (inactive) and 0.514, respectively. Besides, the results for the cell count in assay [1] (setting [6]) and in assay [1] (setting [7]) were 8010 and 8850, respectively. The z-score in assay [2] (setting [8]) is -0.355 (inactive); in assay [2] (setting [9]), -0.511; in assay [3], -0.26 (inactive).

As to `Cc1nn(C)cc1-c1ccnc(NC2CCOC(C)(C)C2)n1` (stereo not drawn), the fold change in assay [1] (setting [4]) was 0.847 (inactive); in assay [1] (setting [5]), 2.06. The figures for the cell count in assay [1] (setting [6]) and in assay [1] (setting [7]) were 8460 and 9990, respectively. Besides, the z-score in assay [2] (setting [8]) is -0.0523 (inactive); in assay [2] (setting [9]), -0.494; in assay [3], -0.56 (inactive).

With `Cc1ccccc1-n1cc(-c2ccnc(NCCC3(O)CCN(C)CC3)n2)cn1`, the fold change is 0.797 (inactive) in assay [1] (setting [4]) and 1.49 in assay [1] (setting [5]). The values for the cell count in assay [1] (setting [6]) and in assay [1] (setting [7]) were 8470 and 10600, respectively. The z-score in assay [2] (setting [8]) was 0.152 (inactive); in assay [2] (setting [9]) it was -0.0851; in assay [3] it was -0.43 (inactive).

As for `OCC(O)COc1ccc(Cl)cc1` (stereo not drawn), the fold change in assay [1] (setting [4]) was 0.886 (inactive); in assay [1] (setting [5]), 0.44. Also, the cell count in assay [1] (setting [6]) amounted to 8700; in assay [1] (setting [7]) it was 9820. For the same compound, the z-score in assay [2] (setting [8]) is 0.325 (inactive); in assay [2] (setting [9]) it was 0.457; in assay [3], 0.62 (inactive).

Turning to `Cn1nc(NC(=O)Cn2ccc(-c3ccco3)n2)c2ccccc21`, the fold change was 0.861 (inactive) in assay [1] (setting [4]) and 2.39 in assay [1] (setting [5]). Also, the cell count in assay [1] (setting [6]) turned out to be 7120; in assay [1] (setting [7]), 8270. The z-score was 1.07 (inactive) in assay [2] (setting [8]), 0.074 in assay [2] (setting [9]) and 0.205 (inactive) in assay [3].

Regarding `CC1(C)CC(=O)c2sc(N3CCOCC3)nc2C1`, the fold change in assay [1] (setting [4]) is 0.909 (inactive); in assay [1] (setting [5]), 0.788. Also, the cell count is 8160 in assay [1] (setting [6]) and 8970 in assay [1] (setting [7]). Besides, the z-score in assay [2] (setting [8]) was 0.786 (inactive); in assay [2] (setting [9]) it was -0.0343; in assay [3] it was 0.025 (inactive).

As to `O=C(O)CCCCCNC(=O)NC1CCCCC1`, the fold change in assay [1] (setting [4]) was 0.882 (inactive); in assay [1] (setting [5]), 0.38. Further, the cell count in assay [1] (setting [6]) amounted to 9190; in assay [1] (setting [7]) it was 10400. Further, the z-score in assay [2] (setting [8]) was -0.568 (inactive); in assay [2] (setting [9]), 0.057; in assay [3] it was 0.68 (inactive).

On to `Cc1csc(CNc2nccc(-c3cnn(-c4ccccc4)c3)n2)n1`, for which the fold change is 0.775 (inactive) in assay [1] (setting [4]) and 1.81 in assay [1] (setting [5]). Moreover, the cell count in assay [1] (setting [6]) is 4550; in assay [1] (setting [7]), 5870. The z-score in assay [2] (setting [8]) is -0.292 (inactive); in assay [2] (setting [9]), 0.283; in assay [3], -0.175 (inactive).
